This is a sample that favours compounds with a hit; in the whole collection about 3.8% have one here.
Shn3 3UTR inh – reduction of Shn3 3'UTR firefly luciferase signal, primary screen, Schnurri-3 inhibitor project, cell-based, Clone20 osteoblasts, set 2 | inhibition, % at 12.5 µM | Clone20 osteoblast Shn3 3'UTR firefly luciferase, 24 h | 360,000 tested, 0.52% active;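 active = mean inhibition of at least 75% with every replicate also reaching 75%; inconclusive = mean inhibition at least 75% but some replicate below; inactive = mean inhibition below 75%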;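 also: 0% = median of neutral control wells and 100% = pilot-screen positive control compound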
Mdm2 MdmX PPI – inhibitors of human Mdm2-MdmX association, primary screen, cell-based, luminescence, split luciferase, SaOS-2, uHTS; inhibition, % at 8 µM; Protein Mdm4 (Homo sapiens) + E3 ubiquitin-protein ligase Mdm2 (Homo sapiens), …; 330,000 tested, 3% active; SaOS-2 split-luciferase Mdm2/MdmX complementation;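 active = inhibition of at least 50% at 8 µM in the primary screen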
Target sequence (O15151 whole entry, looked up): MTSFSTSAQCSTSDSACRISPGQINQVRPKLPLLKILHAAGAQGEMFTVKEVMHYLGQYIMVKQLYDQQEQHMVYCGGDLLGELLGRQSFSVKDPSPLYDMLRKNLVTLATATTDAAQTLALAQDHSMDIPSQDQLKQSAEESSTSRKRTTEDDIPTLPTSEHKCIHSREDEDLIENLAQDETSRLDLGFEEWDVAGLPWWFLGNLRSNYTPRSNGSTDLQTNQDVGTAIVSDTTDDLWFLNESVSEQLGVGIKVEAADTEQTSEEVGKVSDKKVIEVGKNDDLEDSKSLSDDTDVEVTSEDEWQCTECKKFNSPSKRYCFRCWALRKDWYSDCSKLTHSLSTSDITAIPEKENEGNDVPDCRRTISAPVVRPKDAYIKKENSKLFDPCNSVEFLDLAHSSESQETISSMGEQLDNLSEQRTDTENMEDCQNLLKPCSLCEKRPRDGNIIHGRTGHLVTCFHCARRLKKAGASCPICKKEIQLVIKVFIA
Target sequence (Q00987 whole entry, looked up): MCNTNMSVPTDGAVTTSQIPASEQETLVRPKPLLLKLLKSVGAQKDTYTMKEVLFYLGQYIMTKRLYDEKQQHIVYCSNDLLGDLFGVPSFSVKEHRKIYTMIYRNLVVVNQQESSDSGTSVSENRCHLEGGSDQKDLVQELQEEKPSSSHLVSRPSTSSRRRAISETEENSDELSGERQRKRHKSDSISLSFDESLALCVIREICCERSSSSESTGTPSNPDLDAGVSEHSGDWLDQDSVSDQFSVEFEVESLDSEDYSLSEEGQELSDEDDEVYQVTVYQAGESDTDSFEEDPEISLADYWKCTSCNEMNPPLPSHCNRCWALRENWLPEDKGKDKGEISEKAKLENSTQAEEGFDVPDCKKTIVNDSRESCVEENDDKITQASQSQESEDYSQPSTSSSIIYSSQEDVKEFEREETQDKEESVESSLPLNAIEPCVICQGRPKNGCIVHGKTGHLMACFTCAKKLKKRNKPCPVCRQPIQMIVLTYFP
697 NFkB inh – inhibitors of PMA/ionomycin-induced NF-kB reporter, 697 cells, primary screen, B-cell NF-kB inhibitor project, cell-based, luminescence, uHTS. 330,000 tested, 0.33% active. inhibition, % at 4 µM. AID 435022, 2010. 697 B-cell NF-kB luciferase reporter, 16 h; in the data active = inhibition above about 35%
Jurkat NFkB inh – inhibitors of induced NF-kB luciferase reporter, primary screen, TCR NF-kB activation inhibitor project, cell-based, luminescence, uHTS; 330,000 tested, 0.53% active; inhibition, % at 4 µM; Jurkat, PMA/ionomycin-induced NF-kB luciferase reporter; in the data active = inhibition above about 50%
Gli-Sufu antag – Gli-Sufu pathway antagonists, primary screen, luciferase luminescence, Sufu-KO-LIGHT cells, uHTS. inhibition, % at 5 µM. AID 588413, 2011. 340,000 tested, 0.74% active. Sufu-KO-LIGHT fibroblasts, Gli luciferase reporter luminescence;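 active = inhibition above about 55%, limit read from the data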;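 also: 0% = DMSO-treated cells and 100% = wells with medium but no cells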
Mdm2 MdmX conf – Mdm2-MdmX complex disruptors, retested hits, confirmation, luminescence, single concentration; shares compounds with Mdm2 MdmX PPI; Mdm2-MdmX binding, luminescent assay; inhibition, % at 8 µM; 10,000 tested, 55% active; AID 489028, 2010; in the data active = inhibition above about 40%
FLuc counter – full-length luciferase signal inhibition, confirmation, counter-screen for Mdm2/MdmX interaction inhibitor project, cell-based, single concentration, SaOS-2; shares compounds with Mdm2 MdmX PPI; SaOS-2 full-length luciferase counterscreen, luminescence; inhibition, % at 8 µM; 6,200 tested, 77% active; AID 504607, 2011;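 active = mean inhibition at 8 µM reaching about 37%, which flags the compound as non-specific, limit read from the data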;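 also: p53-null SaOS-2 cells with luciferase driven by a doxycycline-inducible promoter; compound on cells about two nights before reading with doxycycline added after day one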
Numbers without * were called inactive; ? = inconclusive; . = not tested or not shown; ! = a repeat was not active.

SMILES	Shn3 3UTR inh	Mdm2 MdmX PPI	697 NFkB inh	Jurkat NFkB inh	Gli-Sufu antag	Mdm2 MdmX conf	others
C/C(CC(=O)Nc1cc(C)ccn1)=N\NC(=O)c1cccc(C)c1O	0.3	65.8*	-88.5	18.5	9.2	45.8*	FLuc counter=120.8*
CN(C)C(=O)CCc1ccc2c3c([nH]c2c1)[C@]1(C)[C@@H](C(=O)N2CCOCC2)C[C@H](CC(=O)NC(C)(C)C)C(=O)N1CC3	-3.5	-4.7	-1.8	.	-5.3	.
Nc1nnnn1/N=C/c1ccccc1OCc1ccc(Cl)cc1Cl	13.9	19.7	-13.3	-13.0	13.7	.
O=C(Nc1cccc([N+](=O)[O-])c1)c1ccc2ccccc2c1O	-0.4	76.7*	-131.0	-37.3	-35.3	12.2
CC1(C)Oc2ccc3ccc(=O)oc3c2-c2cn[nH]c21	-6.7	59.9*	27.6	3.3	-16.7	19.1
O=[N+]([O-])c1ccc(/C=N/NC(=S)Nc2ccc(Cl)cc2Cl)s1	3.9	62.9*	-20.3	-10.8	14.1	69.8*	FLuc counter=52.5*
CCCOc1ccc(C(=O)C(CN2CCOCC2)c2ccccc2)cc1 (stereo not given)	-15.8	91.3*	-8.3	7.6	-0.2	84.5*	FLuc counter=25.6
O=c1c2ccccc2sn1-c1ccc(F)cc1	-12.6	50.9*	-0.7	-22.6	6.3	11.6
CCOc1ccc(S(=O)(=O)c2c(C(=O)c3ccc(C)cc3)cnc3cc4c(cc23)OCCO4)cc1	0.1	29.8	-8.3	9.2	4.6	.
Cc1c(C)n(C)c2ccc(C(=O)NCCCN3CCN(c4ccccc4F)CC3)cc12	13.0	5.0	-67.8	-12.7	25.0	.
CCOC(=O)C(C)N1CC(=O)N(c2ccccc2)C1=O (stereo not given)	-7.0	.	.	.	2.4	.
C/C(=N/NC(=O)c1ccc(Cl)s1)c1ccc(NC(=O)COc2ccc(Cl)cc2)cc1	.	77.8*	-28.2	-14.6	-8.0	5.5
Cn1cc([N+](=O)[O-])c(C(=O)Nc2ccc(C3CCCCC3)cc2)n1	-26.0	59.3*	-54.8	-61.8	-52.1	26.8	FLuc counter=153.7*
O=C(c1ccco1)n1nc(-c2cccnc2)nc1NCc1ccco1	-12.6	7.1	10.6	7.7	3.8	.
CCN(CC)CCN(C(=O)CCS(=O)(=O)c1ccccc1)c1nc2c(C)cc(C)cc2s1	12.1	51.1*	12.4	1.1	13.6	37.3	FLuc counter=86.8*
COc1cc(C(=O)NCC(=O)NC(C)CCc2ccccc2)cc(OC)c1OC (stereo not given)	-7.3	1.5	-0.1	-5.6	5.0	.
O=[N+]([O-])c1ccc(Sc2cccc3cccnc23)c2cccnc12	53.9	65.4*	-12.9	13.3	42.4	56.4*	FLuc counter=50.0*
COc1ccc(CCNc2c3ccccc3nc3ccccc23)cc1OC	26.4	50.5*	-10.1	14.4	5.0	26.4
O=C1CNC(=S)N1C(CO)c1ccccc1 (stereo not given)	0.2	-20.9	11.0	-16.2	-7.7	.
C/C(=N\NC(=O)Cc1ccc(Cl)cc1)c1ccccc1O	15.1	57.2*	16.2	-6.7	-0.5	44.5*	FLuc counter=43.5*
O=C(NCCCn1ccnc1)c1ccc(-c2cccc(C(F)(F)F)c2)o1	15.0	-3.9	10.2	-14.7	0.0	.
CCOc1ccc(NC(=O)CN(C)C(=O)c2cc(-c3ccc(OC)cc3)nc3ccccc23)cc1OCC	6.9	70.7*	20.9	21.4	2.9	46.1*	FLuc counter=74.8*
O=S(=O)(Nc1ccccc1)C1CCCCC1	24.2	.	.	.	-16.1	.
CC(=O)Nc1nc(-c2ccc3c(c2)CCN3C(=O)C2CC2)c(C)s1	-29.2	94.7*	-27.0	-18.7	-19.6	93.4*	FLuc counter=50.5*
C[C@H](NC(=O)c1nc[nH]c1C(=O)N1CCN(c2ccccc2)CC1)C(=O)OCc1ccccc1	-4.7	-9.8	-13.2	5.4	-8.3	.
SMILES	Shn3 3UTR inh	Mdm2 MdmX PPI	697 NFkB inh	Jurkat NFkB inh	Gli-Sufu antag	Mdm2 MdmX conf	others
COC(=O)C(c1ccccc1)C(C(=O)OC)c1ccccc1 (stereo not given)	11.8	-1.5	7.1	16.0	-5.6	.
O=C(Nc1cccc(C(F)(F)F)c1)c1cc(-c2ccco2)on1	-14.1	29.5	9.3	3.7	33.9	.
COc1cc(C(=O)OC(C)c2ccc(F)cc2)ccc1OCC(=O)N1CCOCC1 (stereo not given)	9.0	-17.2	14.0	0.8	10.7	.
Cc1ccc2oc(=O)c(-c3ccc(O)cc3)c(C)c2c1	-12.2	-16.6	-23.2	11.0	-19.0	.
C=CCNC(=S)NNC(=O)CCC(O)CCCCC (stereo not given)	8.2	54.3*	-8.4	1.4	-1.0	-7.7
Cc1noc(C)c1CSc1nnc2n(-c3ccccc3)c(=O)c3ccccc3n12	13.9	2.0	22.5	-1.1	15.3	.
Oc1ccccc1/C=N/Nc1cc(N2CCCC2)nc(N2CCCC2)n1	13.9	50.0	-27.3	7.6	-0.4	29.6
Cc1nn(-c2ccccc2)c(N2CCCC2)c1/C=N/NC(=O)c1cc(-c2ccccc2)nc2ccccc12	-13.7	56.8*	1.4	7.1	6.8	46.9*	FLuc counter=68.4*
Cc1cc(/C=C2/C(=O)NN(c3ccccc3)C2=O)c(C)n1-c1cccc(O)c1	-20.6	73.0*	-91.7	-40.1	5.6	71.9*	FLuc counter=122.0*
Cc1c(Nc2cc(Cl)c3nonc3c2[N+](=O)[O-])c(=O)n(-c2ccccc2)n1C	96.3*	99.3*	9.6	18.1	44.8	98.2*	FLuc counter=57.1*
CN1C2CCC1/C(=C\c1ccccc1F)C(=O)/C2=C/c1ccccc1F	-6.6	58.6*	-46.0	17.9	9.0	41.2*	FLuc counter=35.1
O=C(NCc1cccc(Cl)c1)C1Cc2c(-c3ccc(Cl)cc3)ccnc2O1 (stereo not given)	11.2	.	.	.	.	.
O=c1oc2ccccc2cc1-c1cn2cccnc2n1	-10.0	-51.5	-116.2	-108.8	-63.4	.
COc1ccc(C[C@H]2CN3C(=NC[C@@H]3Cc3ccc(O)cc3)N2CCNC(=O)c2ccc(C)c(Br)c2)cc1	30.9	52.8*	-6.6	28.0	31.4	25.7
CCOC(=O)C(CN1CCCC1)c1ccccc1 (stereo not given)	11.1	-2.9	3.1	-1.5	-2.9	.
Cc1cc(C)c2nc(Nc3nc(-c4ccccc4)cc(=O)[nH]3)nc(C)c2c1	-19.8	71.5*	5.4	2.9	-17.1	23.2
Cc1ccc(C)c(OCC(=O)N/N=C/c2c(C)nn(-c3ccccc3)c2Cl)c1C	-16.6	51.2*	23.4	22.2	2.5	34.9
O=C(N[C@@H](Cc1ccccc1)C(=O)OCc1ccccc1)c1nc[nH]c1C(=O)N1CCN(c2ccccc2)CC1	-5.1	65.1*	-41.9	-12.0	-2.0	-15.3

Screening results: PubChem, several laboratories
